Reference: PubChem BioAssay (EPA / NIEHS)
Records with an inconclusive call do not appear. The source made the active and inactive calls. The calls were made as follows: active = hit-call score of the fitted dose curve at least 0.9, where 1 is the maximum; inconclusive = response in the unintended direction; inactive = score below 0.9.

Key:
[1] = target: Cellular tumor antigen p53 (Homo sapiens) (UniProt P04637); assay: TOX21_p53_BLA_p2_ratio: Tox21 HCT-116 p53 Agonism Beta-lactamase Assay, Ratio, Phase 2 (AID 2283592)
Chain of Cellular tumor antigen p53 (Homo sapiens) (P04637 whole entry, looked up): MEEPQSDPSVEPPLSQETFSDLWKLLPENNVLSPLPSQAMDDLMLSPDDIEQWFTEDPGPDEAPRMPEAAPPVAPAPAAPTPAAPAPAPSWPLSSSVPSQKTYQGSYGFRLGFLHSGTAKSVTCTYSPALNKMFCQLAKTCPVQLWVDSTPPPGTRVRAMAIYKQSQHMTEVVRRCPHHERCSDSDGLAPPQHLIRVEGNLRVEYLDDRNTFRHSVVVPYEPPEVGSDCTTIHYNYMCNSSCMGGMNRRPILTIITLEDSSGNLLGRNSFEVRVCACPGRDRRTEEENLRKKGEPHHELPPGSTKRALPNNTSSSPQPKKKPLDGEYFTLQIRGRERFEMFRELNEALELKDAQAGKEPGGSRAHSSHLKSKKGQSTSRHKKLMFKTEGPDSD
How it was run: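 HCT116 p53-bla; 4000 cells/well; 5 h pre-incubation; cpd in DMSO, 217-fold dilution; 16 h 37C/5% CO2; CCF4-AM 2 h RT; Ex 405, Em 460/530 ratio; DMSO = baseline; positive fitting direction.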

[2] = TOX21_p53_BLA_p3_viability: Viability Assessment in the Tox21 HCT-116 p53 Agonism Beta-lactamase Assay, Phase 3 (AID 2283593);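 also: cells exposed to compound for 16 h before reading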
How it was run: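 HCT-116 cells (4000/well) rested 5 h at 37C, then got DMSO compounds by pin tool (217-fold dilution) for 16 h at 37C, 5% CO2. After the bla read, CellTiter-Glo was added and luminescence read at 30 min, room temperature.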

[3] = target: Cellular tumor antigen p53 (Homo sapiens) (UniProt P04637); assay: TOX21_p53_BLA_p3_ratio: Tox21 HCT-116 p53 Agonism Beta-lactamase Assay, Ratio, Phase 3 (AID 2283596)
How it was run: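 HCT116 p53-bla cells (4000/well) given compound in DMSO (217-fold dilution) after 5 h, incubated 16 h at 37C. CCF4-AM substrate 2 h at room temperature; 460/530 nm emission ratio, gain fitted against DMSO.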

[4] = target: Cellular tumor antigen p53 (Homo sapiens) (UniProt P04637); assay: TOX21_p53_BLA_p5_ratio: Tox21 HCT-116 p53 Agonism Beta-lactamase Assay, Ratio, Phase 5 (AID 2283599)
How it was run: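 HCT-116 cells carrying a p53-inducible beta-lactamase reporter were seeded at 4000 cells/well and dosed after 5 h with compound in DMSO (217-fold dilution). After 16 h at 37C, CCF4-AM substrate was added for 2 h, and the 460/530 nm emission ratio was scored as gain-of-signal versus DMSO.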

[5] = target: Cellular tumor antigen p53 (Homo sapiens) (UniProt P04637); assay: TOX21_p53_BLA_p4_ratio: Tox21 HCT-116 p53 Agonism Beta-lactamase Assay, Ratio, Phase 4 (AID 2283601)
How it was run: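 HCT116 cells carrying an inducible beta-lactamase reporter were plated at 4000 cells/well, rested 5 h, then exposed to compounds in DMSO (217-fold dilution) for 16 h at 37C. CCF4-AM substrate was loaded 2 h at room temperature; 460/530 nm emission ratio scored gain-of-signal versus DMSO.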

[6] = Tanguay_ZF_120hpf_MORT_legacy: (Legacy) Oregon State University Tanguay Lab 120 Hour Post-fertilization zebrafish Assay for Mortality (AID 2283633)
How it was run: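 5D WT zebrafish, chorion removed 4 hpf; 1 embryo/well from 6 hpf; static exposure to 120 hpf, 28C, dark, sealed. Final DMSO 0.64%. Readout: binary mortality, brightfield, 24 + 120 hpf; DMSO as negative control.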

[7] = Tanguay_ZF_120hpf_YSE_legacy: (Legacy) Oregon State University Tanguay Lab 120 Hour Post-fertilization zebrafish Assay for Yolk Sac Edema (AID 2283634);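 as to AC50: actives raise the incidence of yolk sac edema above the DMSO baseline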
How it was run: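 Dechorionate (pronase, 4 hpf) → place one 6 hpf embryo per well → static compound exposure, sealed and foil-covered, 28C, to 120 hpf → record yolk sac edema as present or absent. Final DMSO 0.64%.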

[8] = TOX21_p53_BLA_p2_viability: Viability Assessment in the Tox21 HCT-116 p53 Agonism Beta-lactamase Assay, Phase 2 (AID 2283591);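 also: compound exposure lasted 16 h at 37 °C; actives lower the ATP signal meaning cytotoxicity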
How it was run: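 HCT-116 p53-bla cells (4000/well) rested 5 h at 37C, then received compounds in DMSO (217-fold dilution) for 16 h at 37C, 5% CO2. After the CCF4 read, CellTiter-Glo was added; ATP luminescence was read after 30 min at room temperature.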

[9] = TOX21_p53_BLA_p5_viability: Viability Assessment in the Tox21 HCT-116 p53 Agonism Beta-lactamase Assay, Phase 5 (AID 2283600)
How it was run: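 4000 cells/well; 5 h pre-incubation; DMSO compounds pin-transferred, 217-fold dilution; 16 h, 37C/5% CO2; CCF4-AM 2 h RT; CellTiter-Glo 30 min RT; luminescence.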

[10] = TOX21_p53_BLA_p4_viability: Viability Assessment in the Tox21 HCT-116 p53 Agonism Beta-lactamase Assay, Phase 4 (AID 2283597);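 also: hits lower the luminescence signal meaning cytotoxicity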
How it was run: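 Cells plated, 5 h pre-incubation; DMSO compounds pinned (217-fold dilution); 16 h, 37C/5% CO2; CCF4-AM 2 h RT; CellTiter-Glo 30 min RT; luminescence read.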

SMILES: CCCCOC(=O)c1ccccc1C(=O)OCCCC
- outcome [1]: inactive
- outcome [2]: inactive
- outcome [3]: inactive
- outcome [4]: inactive
- outcome [5]: inactive
- outcome [6]: inactive
- outcome [7]: inactive

SMILES: COc1nc(NC(C)C)nc(NC(C)C)n1
- outcome [1]: inactive
- outcome [3]: inactive
- outcome [4]: inactive
- outcome [5]: inactive
- outcome [6]: inactive
- outcome [7]: inactive

SMILES: COP(=S)(OC)Oc1nc(Cl)c(Cl)cc1Cl
- outcome [8]: inactive
- outcome [1]: inactive
- outcome [2]: inactive
- outcome [4]: inactive
- outcome [9]: inactive
- outcome [5]: inactive
- outcome [6]: inactive
- outcome [7]: inactive

SMILES: CC(C)C1(C)N=C(c2nc3ccccc3cc2C(=O)O)NC1=O (configuration not stated)
- outcome [8]: inactive
- outcome [1]: inactive
- outcome [3]: inactive
- outcome [10]: inactive
- outcome [4]: inactive
- outcome [5]: inactive
- outcome [7]: inactive

SMILES: O=C(O)COc1nc(Cl)c(Cl)cc1Cl
- outcome [8]: inactive
- outcome [1]: inactive
- outcome [2]: inactive
- outcome [3]: inactive
- outcome [10]: inactive
- outcome [4]: inactive
- outcome [9]: inactive
- outcome [5]: inactive
- outcome [6]: inactive
- outcome [7]: inactive

SMILES: CCc1nn(C)c(C(=O)NCc2ccc(C(C)(C)C)cc2)c1Cl
- AC50 [8]: 46.1 µM (active)
- AC50 [1]: 0.0232 µM (active)
- outcome [2]: inactive
- outcome [3]: inactive
- AC50 [10]: 46.1 µM (active)
- AC50 [9]: 46.1 µM (active)
- AC50 [5]: 76.6 µM (active)
- outcome [6]: inactive
- AC50 [7]: 6 µM (active)

SMILES: COC(=O)c1ccccc1C(=O)OC
- outcome [1]: inactive
- outcome [2]: inactive
- outcome [3]: inactive
- outcome [10]: inactive
- outcome [4]: inactive
- outcome [9]: inactive
- outcome [5]: inactive
- outcome [6]: inactive
- outcome [7]: inactive

SMILES: COC(=O)C=C(C)OP(=O)(OC)OC
- outcome [1]: inactive
- outcome [4]: inactive
- outcome [9]: inactive
- outcome [5]: inactive
- outcome [6]: inactive
- outcome [7]: inactive

SMILES: COC(=O)C(C)Oc1ccc(Oc2ccc(Cl)cc2Cl)cc1 (configuration not stated)
- outcome [8]: inactive
- outcome [1]: inactive
- outcome [3]: inactive
- outcome [10]: inactive
- outcome [4]: inactive
- outcome [6]: inactive
- outcome [7]: inactive

SMILES: CNC(=S)S
- outcome [8]: inactive
- outcome [1]: inactive
- outcome [2]: inactive
- outcome [3]: inactive
- outcome [10]: inactive
- outcome [4]: inactive
- outcome [5]: inactive
- outcome [6]: inactive
- outcome [7]: inactive

SMILES: CCCN(CCC)c1c([N+](=O)[O-])cc(S(N)(=O)=O)cc1[N+](=O)[O-]
- outcome [6]: inactive
- outcome [7]: inactive

SMILES: Cc1c(F)c(F)c(COC(=O)C2C(/C=C(\Cl)C(F)(F)F)C2(C)C)c(F)c1F (configuration not stated)
- outcome [8]: inactive
- outcome [1]: inactive
- outcome [2]: inactive
- outcome [3]: inactive
- outcome [10]: inactive
- outcome [9]: inactive
- outcome [6]: inactive
- AC50 [7]: 1.79 µM (active)

SMILES: COc1nc(C)nc(NC(=O)NS(=O)(=O)c2ccccc2Cl)n1
- outcome [8]: inactive
- outcome [1]: inactive
- outcome [3]: inactive
- outcome [9]: inactive
- outcome [5]: inactive

SMILES: CCNc1nc(Cl)nc(NC(C)C)n1
- outcome [1]: inactive
- outcome [5]: inactive
- outcome [6]: inactive
- outcome [7]: inactive
